Experimental data from PubChem BioAssay AID1845224 (National Center for Advancing Translational Sciences (NCATS), 2023).
Inconclusive results are not listed. Calls come from the whole dose curve; as a rule, active = well fitted curve in the direction sought with a large enough effect; inconclusive = small, poorly fitted or top-dose-only effect, or another doubt; inactive = no such curve, though single readings can be large or run the other way.

The compounds below were run on NanoLuc luciferase (engineered Oplophorus gracilirostris luciferase) (assay: Confirmatory Nanoluciferase (NLuc) qHTS assay for identification of artifact compounds.). Settings: secreted NLuc in S16 cell medium, luminescence, 5 min; series mostly up to 39 µM; activity change, negative = inhibition: at the top concentration.
Description: PI: Alexander Tropsha Ph.D. UNC Eshelman School of Pharmacy University of North Carolina, Chapel Hill, North Carolina Hits from high-throughput screening (HTS) of chemical libraries are often false positives due to their interference with the assay detection technology. In response to this problem, we generated the largest publicly available library of chemical liabilities and developed a free webtool to predict HTS artifacts, both of which are described herein. More specifically, we generated, curated, and integrated HTS datasets for thiol reactivity, redox activity, and luciferase (firefly and nano) activity. Using these curated datasets, we developed and validated several Quantitative Structure-Interference Relationship (QSIR) models to predict nuisance behavior. […] These models were employed for virtual profiling of the National Center for Advancing Translational Science's (NCATS) in-house library, and 256 compounds for each assay were selected for the experimental validation of nuisance behavior. The BA for these external predictions ranged from 58 to 78% for compounds within the applicability domains of the models. […] The models developed in this study, along with aggregation models previously developed by our group (SCAM Detective) were implemented in "Liability Predictor," an online tool which may be used as part of chemical library design or for triaging HTS hits. Both the models and the curated datasets are publicly available at https://liability.mml.unc.edu/.
PROTOCOL TABLE SEQUENCE No. (e.g., 1, 2, 3, etc.); PARAMETER (e.g., Cells, Incubation, Reagent, etc.); VALUE; DESCRIPTION. 1; Reagent; 2 uL; Nanoluciferase media. 2; Compounds and control; 16 nL; Kalypsis pin tool (Wako USA) equipped with a 1536-well pin head. 3; Incubation; 15 min. 4; Reagent; 2 uL; Luciferase enzyme. 5; Incubation; 5 min. 6; Detection; Luminescence, ViewLux microplate reader. NOTES (numbers refer to Sequence numbers above) 1. Medium was collected from the culture flasks of NLuc-expressing S16 cells (80% confluent) prior to cell plating, filtered through a 0.22um filter, and frozen at -20C prior to use. Media was diluted (1:55) and 2 uL was dispensed into all wells of a 1536-well assay plate (solid-bottom white plate; Greiner Bio One, Monroe, NC). 2. A Wako Pin-tool (Wako Automation, Richmond, VA) was used to transfer 16 nL of compounds (consisting of 7-plates in qHTS format, final concentration range 18.3 nM to 114 uM) or control Cilnidipine (final concentration range 623 nM to 80 uM). 3. 15 min. incubation at room temperature protected from light. 4. 2 uL of NLuc substrate (1:100 in Nano-Glo luciferase buffer; Nano-Glo luminescence assay, Promega, Madison, WI) was dispensed for a final assay volume of 4 uL. 5. Plates were centrifuged (121xg, 15 seconds) and incubated for 5 minutes. 6. Samples were read for luminescence on a ViewLux CCD imager (PerkinElmer). Data were normalized to no-enzyme (0% activity) and no-inhibitor (DMSO; 100%) controls and the resulting percent inhibition data were fitted to a 4-parameter Hill equation using NCATS in-house software.
Note: % of control where 0% means no effect.

Activity change, negative = inhibition, inactive:
CC1(C)OC2CC(=O)OCC23C1CC(=O)C1(C)C3CC[C@@]2(C)[C@H](c3ccoc3)OC(=O)C3OC312 (stereo not given in full) 0.365%
CCOC(=O)c1c(C)[nH]c(C)c1S(=O)(=O)N1CCC(C(=O)N2CCN(c3ccccc3)CC2)CC1 -10.8%
COC(=O)c1c(NC(=O)c2nc(SCc3cccc(C)c3)ncc2Cl)sc2c1CCCC2 -4.52%
COc1ccccc1Oc1coc2cc(O)ccc2c1=O -4.28%
Cc1ccc(C(=O)Nc2nc(-c3ccccc3)ns2)cc1 -7.23%
Cc1cc2oc(=O)cc(C)c2c2occ(-c3ccc(Cl)cc3)c12 -1.13%
CCOc1ccc(CCNC(=O)c2cnc3c(-c4ccccc4)c(C)nn3c2C)cc1OCC -1.56%
CC1=CC23C(=O)C(C=C(CO)[C@@H](O)[C@]2(O)[C@H]1O)[C@H]1[C@@H](C[C@H]3C)C1(C)C (stereo not given in full) 6.21%
CC(=O)Nc1ccc(Nc2nc3ccc(C)cc3n3nnnc23)cc1 1.1%
COc1ccc(-c2noc(N3CCC(C(=O)N4CCN(c5cccc(C)c5C)CC4)CC3)n2)cc1 -5.97%
C[C@@H]1O[C@@H](O[C@@H]2[C@@H](O)[C@H](OCCc3ccc(O)c(O)c3)O[C@H](CO[C@@H]3O[C@H](CO)[C@@H](O)[C@H](O)[C@H]3O)[C@H]2OC(=O)/C=C/c2ccc(O)c(O)c2)[C@H](O)[C@H](O)[C@H]1O 2.01%
Nc1cccc(-c2ccc(NC(=O)c3cccs3)cn2)c1 -1.41%
O=S(=O)(Nc1cccc2cccnc12)c1ccccc1 -9.29%
CCc1cccc(NC(=O)Cn2c(=O)n3nc(-c4cccc(F)c4)nc3c3ccccc32)c1 -14.1%
Cc1cccn2c(=O)c3cc(C(=O)NCc4ccccc4)c(=N)n(CCOCCO)c3nc12 -20%
Cc1ccc(C)c(N2CCN(C(=O)c3ccc(Nc4nc5ccccc5n5nnnc45)cc3)CC2)c1 -2.99%
C[C@@H]1C[C@H]2[C@@H]3CCC4=CC(=O)C=C[C@]4(C)[C@@]3(F)[C@@H](O)C[C@]2(C)[C@@]1(O)C(=O)CO -0.23%
COc1ccc(CNC(=O)CCc2c(C)nc3c4cccnc4nn3c2C)cc1 -5.25%
COC(=O)CCC(C)C1CCC2C3CC[C@H]4CC(O)CC[C@@]4(C)C3CC(O)[C@]12C (stereo not given in full) -8.16%
COc1ccccc1-c1nc2cc(NC(=O)c3ccccc3Cl)ccc2o1 -4.05%
O=C1NC(=O)/C(=C/c2cccn2-c2ccc(P(=O)(O)O)cc2)N1 -3.45%
O=C(O)c1cc(F)c(S(=O)(=O)N2CCN(S(=O)(=O)c3ccc4c(c3)OCCO4)CC2)cc1F -15.6%
CC(=O)N1CCC(N(Cc2ccco2)C(=O)Nc2ccc(C)c(Cl)c2)CC1 -15.5%
COc1ccccc1/C=C/c1nc(C#N)c(NCCc2ccccc2)o1 -17.7%
CNS(=O)(=O)c1cn(CC(=O)N2CCN(c3ccc(C(C)=O)cc3)CC2)cc1S(=O)(=O)NC -15.7%
CCC1Oc2ccccc2N(CC(=O)NCc2ccc(C)cc2)C1=O (stereo not given) -14.7%
COc1ccc(CC(N)C(=O)N[C@H]2[C@@H](O)[C@H](n3cnc4c(N(C)C)ncnc43)O[C@@H]2CO)cc1 (stereo not given in full) -0.358%
Cc1cc(NC(=O)Nc2cccc(-c3ccncc3)n2)ccc1Cl -2.7%
Cc1ccc(NC(=O)Cn2c(=O)n(CCC(=O)NCCc3ccccc3)c(=O)c3ccccc32)cc1 -10.7%
COc1ccc(OCc2nnc(-c3ccccc3)o2)cc1 -6.57%
COc1ccc(C(=O)Nc2ccc(-c3nc4ncccc4o3)cc2)cc1 -15.3%
CCCNC(=O)N1CCCN(S(=O)(=O)c2ccc3c(ccn3CC)c2)CC1 -1.42%
Cc1ccc(NC(=O)c2nc(-c3ccncc3)no2)c(Cl)c1 4.6%
COc1ccc(NC(=O)Cn2c(=O)n(CCc3ccccc3)c(=O)c3c4c(sc32)CCCC4)cc1 -3.22%
CCOC(=O)N1CCN(S(=O)(=O)N2CCCC(C(=O)NCc3cccc(OC)c3)C2)CC1 (stereo not given) -6.38%
CCOc1ccccc1NC(=O)N1CCCn2nc(C)cc21 0%
O=C(Nc1ccc2oc(-c3cccnc3)nc2c1)c1cc2ccccc2o1 -7.65% [at 78.4 µM]
CC(C)C[C@H](NC(=O)[C@H](Cc1ccccc1)NC(=O)CNC(=O)CNC(=O)[C@@H](N)Cc1ccc(O)cc1)C(=O)N[C@@H](CCCN=C(N)N)C(=O)N[C@@H](CCCN=C(N)N)C(=O)N[C@@H](CCC(N)=O)C(=O)N[C@@H](Cc1ccccc1)C(=O)N[C@@H](CCCCN)C(=O)N[C@H](C(=O)N[C@H](C(=O)N[C@H](C(=O)O)[C@@H](C)O)C(C)C)C(C)C 9.86% [at 4.32 µM]
CCOC(=O)c1cccc(NC(=O)c2ccc3snnc3c2)c1 -2.68%
C=C(C)[C@]12C[C@@H](C)[C@@]34OC(Cc5ccccc5)(O[C@@H]1[C@@H]3C=C(COC(=O)Cc1cc(OC)c(O)cc1I)C[C@]1(O)C(=O)C(C)=C[C@@H]41)O2 -8.96%
